Consider 14 compounds from PubChem BioAssay.

The target in one test is Albumin (Bos taurus) (UniProt P02769). Put plainly: compounds binding labelled BSA control protein – biochemical, small-molecule microarray, Alexa647 label, 635/667 nm fluorescence, artefact control for SMM control protein annotation, profiling panel (AID 1118).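 Further: score merges 667 nm emission intensity and signal-to-noise per printed compound spot.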 The conditions noted are these: BSA-A647 binding, fluorescence 635 nm, higher = more signal.
Sequence of Albumin (Bos taurus) (P02769 whole entry, looked up): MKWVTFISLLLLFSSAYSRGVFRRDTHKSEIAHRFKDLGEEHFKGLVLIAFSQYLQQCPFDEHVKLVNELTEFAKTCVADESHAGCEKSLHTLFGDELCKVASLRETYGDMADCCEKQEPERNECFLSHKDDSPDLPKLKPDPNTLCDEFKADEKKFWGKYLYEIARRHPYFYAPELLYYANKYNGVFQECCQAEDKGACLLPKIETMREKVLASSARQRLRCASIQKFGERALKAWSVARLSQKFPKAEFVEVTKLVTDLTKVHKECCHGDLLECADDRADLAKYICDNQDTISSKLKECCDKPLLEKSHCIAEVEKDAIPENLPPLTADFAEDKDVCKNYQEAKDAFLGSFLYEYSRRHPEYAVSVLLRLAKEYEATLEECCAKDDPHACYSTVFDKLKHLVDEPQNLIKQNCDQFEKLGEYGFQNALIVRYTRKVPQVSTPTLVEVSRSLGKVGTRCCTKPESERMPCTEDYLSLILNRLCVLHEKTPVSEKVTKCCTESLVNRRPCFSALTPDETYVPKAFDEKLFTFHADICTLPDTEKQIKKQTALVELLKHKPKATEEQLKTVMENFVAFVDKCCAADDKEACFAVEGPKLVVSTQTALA
Test [1] is described as follows: probe aXIP binding to arrayed compounds – biochemical, NeuroSMM set, 635/667 nm fluorescence, primary screen (AID 1119).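 Further: probe is the protein aXip251-270 applied at 1 µg/mL to compound-printed slides; binding of probe to printed compounds measured as 667 nm fluorescence plus signal to noise.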 The settings on record: small-molecule microarray, higher = more signal, called active from +8 up or from −8 down.
The nature of test [2]: probe aNOTCH3 binding on compound microarray – biochemical, small-molecule microarray, 635/667 nm fluorescence, primary screen (AID 1120).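 Further: probe is a biotin-tagged antibody raised against NOTCH3 rather than NOTCH3 protein; score merges spot fluorescence near 667 nm with spot signal to noise.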 The conditions noted are these: higher = more signal.
Test [3] can be described thus: probe aNOTCH2 binding on compound microarray – biochemical, small-molecule microarray, 635/667 nm fluorescence, primary screen (AID 1121).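 Further: score merges feature fluorescence read at 667 nm with its signal to noise.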 The conditions noted are these: higher = more signal.
In test [4] the target is Carbonic anhydrase 2 (Homo sapiens) (UniProt P00918). Put plainly: compounds binding carbonic anhydrase 2 – biochemical, small-molecule microarray, Alexa647-labelled CAII, profiling panel (AID 1122). The conditions noted are these: CAII-A647 binding fluorescence, higher = more signal.
Test [5] in a line: COS7 lysate on small-molecule microarray, probe aHis, 635 nm (AID 1123).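 Further: z-score combines 667nm fluorescence intensity with signal-to-noise per printed compound spot.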 The conditions noted are these: COS7 cell lysate, fluorescence, higher = more signal.
The nature of test [6]: probe aLAP1 signal on lysate-treated microarray – cell lysate, small-molecule microarray, COS7 lysate, primary screen (AID 1124).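 Further: lysate comes from COS7 cells expressing LAP1 and is applied at 0.3 µg/mL; score merges spot fluorescence near 667 nm with signal-to-noise over triplicate slides.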 The settings on record: probe aLAP1, fluorescence, higher = more signal.
For the next test, the system named is Sam68 (KHDRBS1). Put plainly: compounds binding KHDRBS1 protein – biochemical, small-molecule microarray, 635 nm fluorescence, primary screen (AID 1125).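 Further: score merges 667 nm channel intensity with signal to noise over triplicate slides.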 The conditions noted are these: higher = more signal.
Test [7] relates to Chordin-like protein 2 (CHRDL2). Put plainly: compounds binding chordin-like 2 – biochemical, small-molecule microarray, 635 nm fluorescence, primary screen (AID 1126).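 Further: printed compound slides probed with Chrdl2 protein at 4 µg/mL for 1 h at 4 C; score merges 667 nm emission intensity with signal to noise over three replicate slides.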 The conditions noted are these: fluorescence 635 nm, higher = more signal.
Test [8] deals with Concanavalin-A (Canavalia ensiformis) (UniProt P02866). Put plainly: compounds binding concanavalin A lectin – biochemical, small-molecule microarray, Alexa647 label, 635 nm, artefact control for SMM control protein annotation, primary screen (AID 1127).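 Further: z combines 667 nm emission intensity with signal-to-noise across three replicate slides.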 The conditions noted are these: ConA-A647 binding fluorescence, higher = more signal.
Sequence of Concanavalin-A (Canavalia ensiformis) (P02866 whole entry, looked up): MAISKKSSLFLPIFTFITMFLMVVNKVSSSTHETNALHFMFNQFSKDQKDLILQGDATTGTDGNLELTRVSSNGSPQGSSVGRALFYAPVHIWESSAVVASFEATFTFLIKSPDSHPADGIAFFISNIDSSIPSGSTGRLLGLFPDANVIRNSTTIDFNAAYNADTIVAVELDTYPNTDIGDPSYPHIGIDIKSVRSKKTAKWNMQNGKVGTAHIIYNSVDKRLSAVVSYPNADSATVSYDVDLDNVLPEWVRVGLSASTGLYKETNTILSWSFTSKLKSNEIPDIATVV

Active and inactive are the calls of the source.

With `O=C(CCCCCCC(=O)Nc1ccccc1)N/N=C/c1ccccc1`, the composite z-score is -0.4 with Albumin (Bos taurus); -0.154 in test [2]; -0.144 in test [3]; -0.251 in [4]; -0.591 in test [5]; 0.212 in [6]. For the same compound, the composite z-score in the test on Sam68 (KHDRBS1) is -0.731; in test [7], 0.358; in test [8] it was -0.434. The composite Z-score in test [1] was 0.0068 (inactive).

Regarding `CCOC(=O)C1=CC[C@@H](c2ccccc2)N(S(=O)(=O)c2ccc(C)cc2)C1`, the composite z-score in the test with Albumin (Bos taurus) was 0.425; in test [2], 0.283; in test [3] it was -0.0176; in test [4], 0.38; in [5] it was 0.522; in test [6], 0.786. Also, the composite z-score in the test with Sam68 (KHDRBS1) was 0.143; in [7], 0.565; in [8] it was -0.264. Moreover, the composite Z-score in [1] is -0.0056 (inactive).

As for `COc1ccccc1CN1C(=O)c2ccccc2[C@](Cc2ccccc2I)(C(=O)NC(C)C)[C@@H]1c1ccc(CO)cc1`, the composite z-score was 0.894 with Albumin (Bos taurus); 0.101 in test [2]; -0.123 in test [3]; 0.131 in test [4]; 2.39 in test [5]; 0.226 in test [6]. Besides, the composite z-score was 1.3 in the test on Sam68 (KHDRBS1), 0.286 in [7] and 1.16 in test [8]. Besides, the composite Z-score in test [1] is 0.338 (inactive).

As to `C=CCN1C(=O)[C@@]2(CCC(=O)OC(C)(C)C)N=C(c3ccc(OCCCO)cc3)O[C@H]2c2ccccc21`, the composite z-score with Albumin (Bos taurus) came to 0.71; in test [2], 0.108; in [3] it was 0.0484; in [4] it was 0.654; in test [5] it was 1.33; in test [6], 0.0616. Moreover, the composite z-score stood at 0.817 with Sam68 (KHDRBS1), 0.145 in test [7] and 1.16 in [8]. Also, in test [1], the composite Z-score is 0.0873 (inactive).

Consider `CN1C2C=C(CCCO)C(C3C(=O)N(C(N)=O)C(=O)C32)C1c1cccs1` (stereo not given), for which the composite z-score with Albumin (Bos taurus) was -0.435; in test [2] it was -0.179; in test [3], 0.61; in test [4] it was 0.409; in test [5], 0.924; in [6] it was -0.212. Besides, the composite z-score in the test on Sam68 (KHDRBS1) is 0.226; in test [7] it was 1.51; in test [8] it was -0.0398. Besides, in test [1], the composite Z-score is -0.394 (inactive).

Consider `C=CCNC(=O)[C@@H]1[C@H]2C(=O)O[C@H](c3ccccc3)[C@H](c3ccccc3)N2[C@H](c2ccc(OCCO)cc2)[C@@]12C(=O)N(C(=O)OCCOC)c1ccc(C#CC3=CCCCC3)cc12`, for which the composite z-score was 0.498 with Albumin (Bos taurus); 0.144 in test [2]; -0.0832 in test [3]; 0.621 in [4]; 0.634 in test [5]; 0.923 in test [6]. Further, the composite z-score in the test with Sam68 (KHDRBS1) worked out at 1.3; in test [7], 0.606; in [8] it was 1.15. In addition, the composite Z-score in test [1] is 0.223 (inactive).

Turning to `COC(=O)c1c(CC[C@@H](CO)NC(=O)N[C@H](Cn2cc(-c3ccccc3C)nn2)C(C)C)oc(C(C)=O)c1C(=O)OC`, the composite z-score in the test with Albumin (Bos taurus) was 0.119; in [2] it was -0.0731; in [3], -0.075; in test [4] it was 0.0708; in test [5], -0.363; in test [6], -0.108. Further, the composite z-score is -1.08 in the test with Sam68 (KHDRBS1), -0.767 in test [7] and 0.43 in [8]. For the same compound, in test [1], the composite Z-score is -0.115 (inactive).

On to `COCCCNC(=O)[C@@H]1c2ccccc2C(=O)N(Cc2ccccc2C(F)(F)F)[C@H]1c1ccc(CO)cc1`, for which the composite z-score is -1.34 in the test with Albumin (Bos taurus); -0.186 in [2]; -0.131 in test [3]; 0.389 in test [4]; 1.19 in [5]; 0.216 in test [6]. In addition, the composite z-score in the test on Sam68 (KHDRBS1) is 0.433; in test [7], -0.781; in test [8] it was -0.264. For the same compound, the composite Z-score in test [1] was -0.0662 (inactive).

With `CC(C)(C)OC(=O)CC[C@]1(C(=O)O)N=C(c2ccc(OCCCO)cc2)O[C@H]1c1ccccc1CN=[N+]=[N-]`, the composite z-score came out at 0.472 in the test with Albumin (Bos taurus); 0.0165 in test [2]; 0.0264 in test [3]; 0.917 in test [4]; 0.811 in test [5]; 0.383 in test [6]. Further, the composite z-score with Sam68 (KHDRBS1) is 0.0075; in [7], -0.237; in test [8], -0.192. Moreover, the composite Z-score in test [1] was -0.209 (inactive).

`C=CCC(OC(C)=O)[C@@H]1[C@@H](N(Cc2cc3ccccc3o2)C(=O)Cc2ccc(F)cc2)c2cc(OCCCO)ccc2N1C(=O)c1ccc2ccccc2n1` (stereo not given in full): the composite z-score with Albumin (Bos taurus) was 0.124; in [2] it was -0.136; in test [3] it was -0.104; in test [4], -0.183; in [5] it was 0.178; in [6], 0.104. In addition, the composite z-score in the test with Sam68 (KHDRBS1) was -0.847; in test [7] it was 0.344; in test [8], -0.0002. Further, the composite Z-score in [1] is -0.16 (inactive).

For the compound `CCOC(=O)[C@H]1C/C=C/C[C@H](C(=O)OCC)C(=O)O[C@H]2[C@@H](OC)O[C@H](CO)[C@@H](OC(=O)Nc3ccc(OC)cc3)[C@@H]2OC1=O`, the composite z-score in the test with Albumin (Bos taurus) was found to be 0.441; in test [2] it was 0.292; in test [3] it was 0.0196; in test [4] it was 0.475; in [5], 0.984; in [6] it was 1.16. The composite z-score in the test with Sam68 (KHDRBS1) was 1.32; in test [7] it was 0.37; in test [8], 0.92. Further, the composite Z-score in test [1] was 0.937 (inactive).

Turning to `COc1ccc(CCNC(=O)[C@@]2(Sc3ccc(C)cc3)CC(=O)N(Cc3cc(C(F)(F)F)cc(C(F)(F)F)c3)[C@@H]2c2ccc(CO)cc2I)cc1`, the composite z-score is 0.259 with Albumin (Bos taurus); -0.193 in [2]; -0.106 in test [3]; 0.684 in test [4]; 1.54 in [5]; 0.227 in test [6]. For the same compound, the values for the composite z-score (in the test on Sam68 (KHDRBS1); in test [7]; in [8]) were 0.677, -0.596 and 0.759, respectively. Further, in test [1], the composite Z-score is 1.4 (inactive).

As for `C=C1C2CC3C(=C4C(CO[C@@H]4[C@H]4CCCN4S(=O)(=O)c4ccccc4[N+](=O)[O-])C4C(=O)N(C)C(=O)C34)CC2C(=O)N1C` (stereo not given in full), the composite z-score is 0.873 with Albumin (Bos taurus); 0.0897 in test [2]; -0.078 in [3]; 0.155 in test [4]; 0.5 in [5]; -0.0918 in test [6]. Further, the figures for the composite z-score (in the test with Sam68 (KHDRBS1); in [7]; in [8]) were -0.184, 0.0301 and 0.131, respectively. In addition, in test [1], the composite Z-score is 0.79 (inactive).

Turning to `O=C(O)[C@H]1C[C@H]2C(=O)N3CCC[C@H]3C(=O)N2[C@H]1c1cccc(OCCO)c1`, the composite z-score in the test with Albumin (Bos taurus) is -0.698; in test [2], -0.124; in [3] it was -0.115; in test [4] it was 0.525; in test [5], 1.21; in [6], -0.332. Also, the composite z-score was determined as 0.833 in the test on Sam68 (KHDRBS1), 0.996 in test [7] and 0.942 in test [8]. Also, in [1], the composite Z-score was 0.223 (inactive).
